Screens from PubChem BioAssay.
FLuc inh-1: inhibitors of firefly (Photinus pyralis) luciferase; P08659; Potency, µM (top dose mostly 115 µM), actives largely listed as inhibitors; AID 1347043; 76,000 compounds, 2.5% hits; purified P. pyralis luciferase, luminescence, biochemical; further: on the % scale 0 is the no-effect control and ±100 the full control effect; nearly all actives have a fitted effect of over 65% in size
Target sequence (P08659 whole entry, looked up): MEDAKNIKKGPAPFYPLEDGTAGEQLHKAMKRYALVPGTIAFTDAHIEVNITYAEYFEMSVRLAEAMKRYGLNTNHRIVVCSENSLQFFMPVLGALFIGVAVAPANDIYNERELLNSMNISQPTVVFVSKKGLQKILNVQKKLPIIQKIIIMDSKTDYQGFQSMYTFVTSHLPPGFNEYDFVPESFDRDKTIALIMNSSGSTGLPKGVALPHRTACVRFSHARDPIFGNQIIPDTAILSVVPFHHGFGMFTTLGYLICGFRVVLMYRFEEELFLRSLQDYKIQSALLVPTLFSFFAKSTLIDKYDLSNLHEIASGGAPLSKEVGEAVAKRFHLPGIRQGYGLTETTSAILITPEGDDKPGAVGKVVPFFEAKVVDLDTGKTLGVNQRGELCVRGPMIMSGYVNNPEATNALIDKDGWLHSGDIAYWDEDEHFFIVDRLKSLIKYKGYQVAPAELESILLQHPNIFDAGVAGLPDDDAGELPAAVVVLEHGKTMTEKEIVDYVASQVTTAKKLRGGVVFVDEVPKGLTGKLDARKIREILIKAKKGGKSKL
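Luminescence read by CCD imaging after purified firefly luciferase (10nM final) was added to substrate buffer holding 10uM D-luciferin and 10uM ATP, pH 7.5, pre-dosed with compound.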
HEK cytotox: cytotoxic compounds in HEK 293 cells | HEK 293 viability, ATP luminescence (CellTiter-Glo), 48-72 h | Potency, µM (series often up to 115 µM), inactives show at the highest dose activity change, negative = cytotoxicity, most hits filed as inhibitors | 94,000 compounds, 6.6% hits; further: on the % scale 0 is the no-effect control and ±100 the full control effect; nearly all actives have a fitted effect of over 60% in size
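Luminescence from cellular ATP, measured with CellTiter-Glo, indicates HEK 293 viability. Cells plated at 250 cells/well are treated with compound for 48 or 72 hr at 37 degree Celsius before reagent addition.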
GPT2 inh: blocks human glutamate pyruvate transaminase 2; Recombinant GPT2, coupled pyruvate oxidase/HRP Amplex Red fluorescence; 100,000 compounds, 0.25% hits; Potency, µM (titrated, usually from 57.7 µM), inactives show at the top dose activity change, negative = inhibition, most hits filed as inhibitors; further: on the % scale 0 is the no-effect control and ±100 the full control effect; nearly all actives have a fitted effect of over 60% in size
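Recombinant GPT2 (10ng/uL) with 250uM a-KG and 2mM L-alanine, 30 min at room temperature, in HEPES pH 7.5 buffer. Pyruvate detected by pyruvate oxidase/HRP/Amplex Red fluorescence after 30 min in the dark; AOA (50uM) as positive control.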
NPR1 antag: human Npr1 receptor antagonism. AID 1347048. Potency, µM (top dose mostly 46.3 µM), for inactives: at the top dose activity change, negative = inhibition, most hits filed as inhibitors. 76,000 compounds, 1.6% hits. HEK293 hNpr1 GloSensor cGMP, ANP-stimulated luminescence. P16066; calls by dose curve; further: on the % scale 0 is the no-effect control and ±100 the full control effect; nearly all actives have a fitted effect of over 60% in size
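Compound pre-incubated 30 min at room temperature on GloSensor-loaded HEK293 cells stably carrying hNpr1 and the pGS-40F cGMP biosensor. Stimulation uses hNppA at 0.1 nM final; luminescence is taken at baseline and 20 min post-agonist.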
3T3 cytotox: kills NIH 3T3 cells; 94,000 compounds, 4.3% hits; AID 1345082; Potency, µM (series often up to 96.7 µM), inactives show at the highest dose activity change, negative = cytotoxicity, most hits filed as inhibitors; NIH 3T3 viability, CellTiter-Glo ATP luminescence, 48-72 h; further: on the % scale 0 is the no-effect control and ±100 the full control effect; nearly all actives have a fitted effect of over 55% in size
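First NIH 3T3 cells are plated at 400 cells/well; next compound is pinned in; then plates incubate 48 or 72 hr at 37 °C; finally CellTiter-Glo is added and luminescence read after 10 min.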
FLuc SDR -ATP: stabilizes firefly luciferase without ATP. shares compounds with FLuc inh-1. Purified FLuc-C-HiBiT, Nano-Glo HiBiT luminescence, no ATP. Potency, µM (top dose mostly 32.7 µM), without a hit: top-dose activation (signal gain), actives largely listed as activators. 1,300 compounds, 7.8% hits. AID 1963318; further: nearly all actives have a fitted effect of over 55% in size
FLuc SDR ATP: stabilizes firefly luciferase with ATP present; AID 1963319; 1,300 compounds, 8.7% hits; purified FLuc-C-HiBiT + ATP, HiBiT complementation luminescence; shares compounds with FLuc inh-1; Potency, µM (titrated, usually from 32.7 µM), for inactives: top-dose activation (gain of signal), actives largely listed as activators;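 further: signal reports ligand binding via conformational change of the enzyme rather than luciferase catalysis; % of control where 0% means no effect; nearly all actives have a fitted effect of over 55% in size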
FLuc inh-2: firefly luciferase enzyme inhibition. shares compounds with FLuc inh-1. purified FLuc-C-HiBiT enzyme, luciferin luminescence. Potency, µM (doses to about 32.7 µM), for inactives: top-dose activity change, negative = inhibition, actives largely listed as inhibitors. 1,300 compounds, 42% hits; further: on the % scale 0 is the no-effect control and ±100 the full control effect; nearly all actives have a fitted effect of over 70% in size
Starred values were filed as active, the others as inactive; i = inactive; u = inconclusive; x = no result given; ! = a repeat was not active; [ ] = another dose, or the depositor's remark. In the library only some 10% were active in any assay of this set; here they are far more common. Unless noted, the call rests on the fitted dose curve; in most records, active means well fitted curve in the direction sought with a large enough effect; inconclusive means small, poorly fitted or top-dose-only effect, or another doubt; inactive means no such curve, though single readings can be large; an effect the other way counts as inactive or inconclusive. Potency means the concentration at half of the fitted maximal effect.

SMILES	FLuc inh-1	HEK cytotox	GPT2 inh	NPR1 antag	3T3 cytotox	FLuc SDR -ATP	FLuc SDR ATP	FLuc inh-2
O=C(NCc1ccco1)Nc1cccc(-c2ccc(N3CCCC3)nn2)c1	7.1µM*	u	u	-22%	u	u	u	u
CC(C)C(=O)NC1CCN(Cc2ccc(-c3nc4cccc(Cl)c4s3)cc2)CC1	x	x	x	x	x	13%	9%	-6%
COC(=O)[C@@H]1Cc2c[nH]c3cccc(c23)[C@H](CC(C)C)N1	i	u	-20%[88.5 µM]	6%[70.6 µM]	-7%[230 µM]	x	x	x
COCCC(=O)N1CCC(N2C(=O)C(OC)C23CCOCC3)CC1 (configuration not stated)	i	-7%	0%	3%	-1%	x	x	x
CN1CCN([C@@H]2[C@H](O)[C@H](CO)O[C@@H]2CNC(=O)c2ccccc2)CC1	i	0%[172 µM]	i	-4%[70.6 µM]	-3%[174 µM]	x	x	x
COc1ccc2cc(C3CN(C(=O)CNC(=O)C(C)C)CCO3)ccc2c1 (configuration not stated)	8.9µM*	-25%	-4%	4%	-19%	u	u	u
CN(C(=O)OC(C)(C)C)c1ccc(-c2nc3ccccc3s2)cc1	x	x	x	x	x	1.4µM*	0.35µM*	0.099µM*
COc1cc(-c2nc3ccccc3s2)ccc1O	x	x	x	x	x	24%	17%	11µM*
Cc1ccc(CN2CCC3(CC2)CC(c2cccnc2)=NO3)cc1	i	79µM*!	-3%[88.5 µM]	-17%[70.6 µM]	u	x	x	x
COc1cc(F)ccc1-c1nccc2c(=O)cc(-c3cnn(C)c3)oc12	i	u	-2%[88.5 µM]	-1%[70.6 µM]	u	x	x	x
CC1CCCCN1c1ncnc2c1cnn2-c1ccccc1 (configuration not stated)	x	x	x	x	x	11µM*	u	1.1µM*
O=C(NC1CC1)[C@@H]1C[C@H](Oc2cccnc2)CN1C(=O)c1cc2ccccc2[nH]1	x	i	i	x	-8%	x	x	x
CCCNC(=O)N1CCCC(Cc2ncc(C)n2Cc2ccccc2)C1 (configuration not stated)	i	u	-1%	4%	-4%	x	x	x
O=C(NCC(F)(F)F)C1CCCN1c1nc2ncccc2o1 (configuration not stated)	i	i	-16%[88.5 µM]	-1%[70.6 µM]	i	11%[49.3 µM]	7%[49.3 µM]	6%[49.3 µM]
Cc1nc(CN2CCOc3c(O)cc(-c4nc5ccccc5s4)cc3C2)no1	i	u	0%	-1%	-23%	14%	7%	-11%
CCCCCNC(=O)c1noc(-c2ccccc2F)n1	u	u	-31%	-9%	u	x	x	x
COc1ccccc1CN1CCC2(CC1)COCCN2C(=O)OCc1ccccc1	i	u	-16%[88.5 µM]	-15%[70.6 µM]	u	x	x	x
Cc1ccc(-c2cc(C(=O)NCc3cccc(F)c3)nn3cnnc23)cc1	x	u	4%	x	u	x	x	x
O=C(COc1ccccc1)Nc1nnc(S(=O)(=O)Nc2ccccc2)s1	x	x	x	x	x	13%	8%	u
COc1ccc(Nc2cc3c(nc2OC)nc(CCc2ccccc2)n3C)cn1	6.3µM*	u	-7%[88.5 µM]	-24%[70.6 µM]	u	15%[49.3 µM]	19%[49.3 µM]	u
Clc1cccc(-c2nc3ccccc3s2)c1	x	x	x	x	x	19%	16%	8.8µM*
